The results in this text go back to PubChem BioAssay.

Active and inactive are the calls of the source.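 How the source made its calls, unless noted: active means inhibition of the reporter signal at or above 50%; inactive means inhibition below 50%.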

Assay [1] in a line: inhibitors of TNFa-induced NFkB p65 translocation, primary screen, imaging, HUVEC, MLSMR starter and 10KST1 sets (AID 438;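 active means inhibition above 20% together with a positive visual image hit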;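 further: compound added about 3h40 before a 20 min TNFalpha stimulation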;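 on inhibition: signal is the nuclear over cytoplasmic p65 intensity ratio per well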). To be noted: HUVEC TNFa-induced p65 nuclear translocation; cell count: measured here: nuclei count (cytotoxicity indicator), at 2.08 µM; inhibition: at 2 µM, stronger effect = higher value, 0% TNFa-plus-vehicle, 100% no-TNFa wells.
Assay [2] is described as follows: inhibitors of mutant huntingtin aggregation, primary screen, imaging, exon1htt(103Q)mCFP cells, high-content imaging (AID 483;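 active means visual image review flags a hit and inhibition of aggregation exceeds 20%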;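 further: compound exposure lasted 3 days before fixation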;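 on nuclei count: percent of the per-plate median nuclei count of sample wells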). To be noted: exon1htt(103Q)mCFP cell line, aggregate imaging, at 2 µM; inhibition of aggregation: stronger effect = higher value; nuclei count: measured here: cell count, toxicity.
Assay [3] can be described thus: inhibitors of E-selectin induction by TNFa, primary screen, imaging, HUVEC, immunofluorescence, MLSMR starter and 10KST1 sets (AID 487;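 active means visually confirmed hit in the image check and inhibition above 20%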;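 on inhibition: signal is fraction of cell area covered by stained E-selectin grains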;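 on nuclei count: 100% = median nuclei count of all wells on the same plate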). The note with it: HUVEC TNFalpha-induced E-selectin immunofluorescence imaging, at 2 µM; inhibition: stronger effect = higher value; nuclei count: measured here: cell number, toxicity.
Assay [4] deals with Voltage-gated potassium channel subunit beta-2 (Rattus norvegicus) (UniProt P62483). The assay is described as follows: KvBeta enzyme negative modulators, primary screen, biochemical, NADPH fluorescence (AID 622;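 active means fluorescence slope higher than the sample average by over 3 SD, cut at about -0.22 in these data, passing the limit was not always enough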;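 further: slope of raw intensity against log time taken from 70 to 1610 s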). To be noted: recombinant KvBeta, 4-cyanobenzaldehyde reduction, at 10 µM, stronger effect = higher value.
Chain of Voltage-gated potassium channel subunit beta-2 (Rattus norvegicus) (P62483 whole entry, looked up): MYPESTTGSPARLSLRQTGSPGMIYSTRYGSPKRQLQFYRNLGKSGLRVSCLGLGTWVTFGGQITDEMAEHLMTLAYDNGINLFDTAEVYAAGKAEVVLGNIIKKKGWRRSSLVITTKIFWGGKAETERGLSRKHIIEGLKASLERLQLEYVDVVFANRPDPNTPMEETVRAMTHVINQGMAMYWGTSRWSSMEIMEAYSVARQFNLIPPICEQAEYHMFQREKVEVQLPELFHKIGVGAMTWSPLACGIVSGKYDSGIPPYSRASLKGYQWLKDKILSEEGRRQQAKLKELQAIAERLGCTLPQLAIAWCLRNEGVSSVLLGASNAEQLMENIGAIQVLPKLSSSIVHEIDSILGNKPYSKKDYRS
The target is the same in assay [5]. The assay is described as follows: KvBeta positive modulators, primary screen, biochemical, NADPH fluorescence (AID 623;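 active means NADPH fluorescence slope more negative than the mean of all samples by about 3 SD, 99.7% confidence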;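 further: fluorescence intensity change per second fitted from 20 to 320 s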). To be noted: Recombinant KvBeta, NADPH fluorescence decrease slope, 10 min; at 10 µM; stronger effect = lower value.
Assay [6] addresses Alpha-2C adrenergic receptor (Homo sapiens) (UniProt P18825). The assay is described as follows: modulators of alpha2C/GIRK thallium flux, primary screen, cell-based, HEK293 alpha2C/GIRK1/2 (AID 624;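 active means fluorescence slope after compound addition differing from the mean of all screened samples at 99.7% confidence, in either direction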;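 further: slope of fluorescence ratio to pre-addition baseline per second over 15 to 24 s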). To be noted: thallium flux BTC fluorescence, at 10 µM, actives lie on both sides.
Assay [7] in a line: inhibitors of Sendai virus-induced IRF3 signaling, primary screen, TLR/RLR signaling modifier project, cell-based, Sendai virus stimulus, luciferase, 10K MLSCN set (AID 602276;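 active means inhibition at or above 50% at 10 µM; inactive means inhibition below 50%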;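 further: firefly luciferase from ISG56 promoter only with Renilla not read in this screen; 0% = Sendai virus plus DMSO and 100% = medium plus DMSO without virus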). The note with it: HEK293 RL24 IRF3 luciferase reporter, at 10 µM, stronger effect = higher value.
Assay [8] can be described thus: inhibitors of poly I:C-induced TLR3 signaling, primary screen, cell-based, poly I:C stimulus, luciferase, 10K MLSCN set (AID 602277). The note with it: HEK293-TLR3 RL24 IRF3 luciferase reporter, at 10 µM, stronger effect = higher value.

Chain of Alpha-2C adrenergic receptor (Homo sapiens) (P18825 whole entry, looked up): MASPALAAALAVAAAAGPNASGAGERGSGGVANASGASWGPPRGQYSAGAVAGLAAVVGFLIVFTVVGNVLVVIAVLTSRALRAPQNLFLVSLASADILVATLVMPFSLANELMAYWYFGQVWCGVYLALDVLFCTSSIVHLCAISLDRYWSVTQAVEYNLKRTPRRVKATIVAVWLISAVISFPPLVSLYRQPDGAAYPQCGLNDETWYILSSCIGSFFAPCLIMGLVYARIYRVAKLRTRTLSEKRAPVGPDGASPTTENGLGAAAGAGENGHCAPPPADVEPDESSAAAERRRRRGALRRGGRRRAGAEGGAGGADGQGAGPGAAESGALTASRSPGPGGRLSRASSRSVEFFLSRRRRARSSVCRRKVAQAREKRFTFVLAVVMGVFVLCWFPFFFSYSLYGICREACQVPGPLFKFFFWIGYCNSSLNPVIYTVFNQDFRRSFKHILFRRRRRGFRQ

In the case of `Cn1c(/C=N/n2cnnc2)nc2ccccc21`, in assay [1], the cell count came to 448. The inhibition in assay [1] was 3.5% (inactive); in assay [3] it was -12.1% (inactive); in assay [7], 6.17% (inactive); in assay [8], 35.3% (inactive). In addition, the inhibition of aggregation in assay [2] was -4.4% (inactive). The values for the nuclei count in assay [2] and in assay [3] were 114% and 123%, respectively. In addition, the fluorescence slope in assay [4] was -0.0404 (active). Besides, in assay [5], the NADPH fluorescence slope was -7e-06 (inactive). In assay [6], the slope was 0.00495 (inactive).
For the compound `CC(=O)N1CCN(Cc2ccc(Br)s2)CC1`, the cell count in assay [1] came out at 362. For the same compound, the inhibition in assay [1] was -3.4% (inactive); in assay [3], -10.6% (inactive); in assay [7], 13.6% (inactive); in assay [8], 20.9% (inactive). In addition, in assay [2], the inhibition of aggregation is 2% (inactive). Besides, the nuclei count in assay [2] was determined as 114%; in assay [3] it was 106%. The fluorescence slope in assay [4] is -0.442 (inactive). Besides, the NADPH fluorescence slope in assay [5] is -1.9e-05 (inactive). The slope in assay [6] is 0.00639 (inactive).
Take `CC(O)c1c(OCc2ccccc2)ncnc1OCc1ccccc1` (centres undefined): in assay [1], the cell count was 426. Also, the inhibition in assay [1] is 0.5% (inactive); in assay [3], -36.1% (inactive); in assay [7], 10.6% (inactive); in assay [8], 20.8% (inactive). For the same compound, the inhibition of aggregation in assay [2] was -7.1% (inactive). For the same compound, the nuclei count in assay [2] amounted to 65.7%; in assay [3], 115%. The fluorescence slope in assay [4] is -0.44 (inactive). Moreover, in assay [5], the NADPH fluorescence slope is -0.000123 (inactive). Further, the slope in assay [6] was 0.00502 (inactive).
With `O=C(OCC(=O)N1CCc2ccccc21)C1=COCCO1`, the cell count in assay [1] stood at 341. The inhibition is -3.1% (inactive) in assay [1], -37% (inactive) in assay [3], -12.3% (inactive) in assay [7] and -46.6% (inactive) in assay [8]. Further, the inhibition of aggregation in assay [2] was 8.9% (inactive). Moreover, the nuclei count was determined as 86.5% in assay [2] and 113% in assay [3]. For the same compound, the fluorescence slope in assay [4] was -0.633 (inactive). Besides, the NADPH fluorescence slope in assay [5] was -7.8e-06 (inactive). The slope in assay [6] is 0.00715 (inactive).
On to `O=C(CSCCSCC(=O)c1ccco1)c1ccco1`, for which, in assay [1], the cell count came to 594. For the same compound, the inhibition was -6.1% (inactive) in assay [1], -44.4% (inactive) in assay [3], 7.09% (inactive) in assay [7] and 7.22% (inactive) in assay [8]. Also, the inhibition of aggregation in assay [2] was -12% (inactive). Moreover, the nuclei count in assay [2] turned out to be 84.7%; in assay [3], 138%. For the same compound, in assay [4], the fluorescence slope was -0.421 (inactive). Also, the NADPH fluorescence slope in assay [5] is -6.5e-05 (inactive). Further, in assay [6], the slope was 0.00644 (inactive).
As to `COc1cccc(NC(=O)N[C@@H](Cc2ccccc2)C(=O)O)c1`, in assay [1], the cell count came to 565. Moreover, the inhibition is -9.8% (inactive) in assay [1], -37% (inactive) in assay [3], 6.12% (inactive) in assay [7] and 15.1% (inactive) in assay [8]. Further, in assay [2], the inhibition of aggregation was -6.9% (inactive). Moreover, the nuclei count in assay [2] was determined as 103%; in assay [3], 100%. Further, the fluorescence slope in assay [4] is -0.591 (inactive). The NADPH fluorescence slope in assay [5] was -3.6e-05 (inactive). In addition, the slope in assay [6] was 0.00635 (inactive).
In the case of `O=C(CCC1COc2ccccc2O1)NCC1COc2ccccc2O1` (centres undefined), the cell count in assay [1] was 568. The inhibition is 2.4% (inactive) in assay [1], -72.2% (inactive) in assay [3], 13.4% (inactive) in assay [7] and 19.2% (inactive) in assay [8]. Besides, the inhibition of aggregation in assay [2] was -5.5% (inactive). The nuclei count came to 117% in assay [2] and 85.5% in assay [3]. In assay [4], the fluorescence slope was -0.499 (inactive). For the same compound, the NADPH fluorescence slope in assay [5] is -2.5e-05 (inactive). Also, the slope in assay [6] was 0.0058 (inactive).
`CCc1nn2c(=O)cc(CSc3nc4sc5c(c4c(=O)n3C)CCCC5)nc2s1`: the cell count in assay [1] amounted to 536. In addition, the inhibition is -14.1% (inactive) in assay [1], 38% (inactive) in assay [3], -3.07% (inactive) in assay [7] and -3.25% (inactive) in assay [8]. Besides, the inhibition of aggregation in assay [2] was -13.9% (inactive). In addition, the nuclei count was found to be 118% in assay [2] and 65.2% in assay [3]. Besides, the fluorescence slope in assay [4] was -0.598 (inactive). Besides, the NADPH fluorescence slope in assay [5] was 4.1e-05 (inactive). Further, the slope in assay [6] is 0.00602 (inactive).
Regarding `O=C(COC(=O)c1cccc(S(=O)(=O)N2CCc3ccccc32)c1)NC1CCS(=O)(=O)C1` (centres undefined), in assay [1], the cell count is 611. Moreover, the inhibition is 8.9% (inactive) in assay [1], -104% (inactive) in assay [3], 3.1% (inactive) in assay [7] and 12.9% (inactive) in assay [8]. The inhibition of aggregation in assay [2] was -6.2% (inactive). Also, the nuclei count in assay [2] was 125%; in assay [3], 111%. In addition, the fluorescence slope in assay [4] is -0.283 (inactive). Further, the NADPH fluorescence slope in assay [5] was -7.3e-05 (inactive). In addition, the slope in assay [6] was 0.00577 (inactive).
With `CC(C)c1cc(C(=O)NCc2ccco2)no1`, the cell count in assay [1] is 788. Besides, the inhibition was 3.7% (inactive) in assay [1], -45.3% (inactive) in assay [3], -22.8% (inactive) in assay [7] and -50.6% (inactive) in assay [8]. The inhibition of aggregation in assay [2] is -21.5% (inactive). In addition, the nuclei count in assay [2] is 104%; in assay [3], 106%. In addition, in assay [4], the fluorescence slope was -0.586 (inactive). In addition, in assay [5], the NADPH fluorescence slope was -2.6e-05 (inactive). Further, the slope in assay [6] was 0.00624 (inactive).
On to `Cc1cc(NCCN2CCCCC2)n2c(nc3ccccc32)c1C#N`, for which the cell count in assay [1] is 624. Further, the inhibition is -10.5% (inactive) in assay [1], -2% (inactive) in assay [3], 10.4% (inactive) in assay [7] and 21.6% (inactive) in assay [8]. The inhibition of aggregation in assay [2] is -3.2% (inactive). The results for the nuclei count in assay [2] and in assay [3] were 61.6% and 134%, respectively. In addition, the fluorescence slope in assay [4] is -0.526 (inactive). Besides, the NADPH fluorescence slope in assay [5] was -4.4e-05 (inactive). The slope in assay [6] is 0.0039 (inactive).
`CC(C)N(Cc1nc(-c2ccc(Cl)cc2)no1)C(=O)CN(C)S(=O)(=O)c1ccc(Cl)cc1`: in assay [1], the cell count was 629. For the same compound, the inhibition was -2.8% (inactive) in assay [1], -53.8% (inactive) in assay [3], 20.4% (inactive) in assay [7] and 25.9% (inactive) in assay [8]. Also, the inhibition of aggregation in assay [2] is -11.8% (inactive). Besides, the nuclei count in assay [2] came to 95.7%; in assay [3], 106%. The fluorescence slope in assay [4] is -0.467 (inactive). Also, the NADPH fluorescence slope in assay [5] was -5.4e-05 (inactive). The slope in assay [6] was 0.00647 (inactive).
`COc1ccc(-c2nc(C#N)c(NCCCN(C)C)o2)cc1OC`: the cell count in assay [1] was found to be 713. In addition, the inhibition is -9.1% (inactive) in assay [1], -8.3% (inactive) in assay [3], 1.52% (inactive) in assay [7] and 33.3% (inactive) in assay [8]. For the same compound, the inhibition of aggregation in assay [2] is -8.5% (inactive). Moreover, the nuclei count came to 99.3% in assay [2] and 98.4% in assay [3]. Further, the fluorescence slope in assay [4] was -0.222 (active). Besides, the NADPH fluorescence slope in assay [5] is -1.8e-06 (inactive). The slope in assay [6] is 0.00305 (inactive).
On to `CCOC(=O)CSc1nnc(-c2ccccc2OC)o1`, for which the cell count in assay [1] is 574. In addition, the inhibition in assay [1] was -3.6% (inactive); in assay [3], -74.1% (inactive); in assay [7], -10.7% (inactive); in assay [8], 99.6% (active). The inhibition of aggregation in assay [2] is -42.2% (inactive). Further, the nuclei count in assay [2] worked out at 112%; in assay [3] it was 105%. Besides, in assay [4], the fluorescence slope was -0.523 (inactive). In addition, in assay [5], the NADPH fluorescence slope was -0.000143 (inactive). In addition, the slope in assay [6] was 0.00552 (inactive).
